In ChEMBL document CHEMBL3433997, “St. Jude Leishmania screening dataset” (2016):

What follows are molecules tested against Hexose transporter 1 (Plasmodium falciparum) (UniProt O97467) (assay: ST_JUDE_LEISH: Cytotoxicity at 2uM final concentration against transgenic Leishmania Mexicana promastigotes LmPfHT that are glucose transport deficient and complemented with the Plasmodium falciparum hexose transporter. Activity is measured by DNA content using SYBR green in vitro).
Format: functional

Q: For O=C(c1ccccc1)N(Cc1ccccc1-c1ccc(CNCCc2ccccc2)cc1)C1CCN(Cc2ccccc2)CC1, which inhibition is on record?
A: 10.8%

Q: COc1ccc(-c2ccc(NC(=O)c3cccc(C#N)c3)cc2)cc1CN1CCCC(C(N)=O)C1 (centres undefined) was tested. Which inhibition did it give?
A: 2.51%

Q: For Cc1nc2ccc([N+](=O)[O-])cc2c(=O)n1OCc1ccccc1, which inhibition is on record?
A: 2.03%

Q: How did the inhibition turn out when COc1cc2nc(N3CCC(CCCC4CCNCC4)CC3)nc(NCc3ccccn3)c2cc1OC was run?
A: 68.6%

Q: Which inhibition does the source give for Fc1ccc2[nH]c(-c3cccc(-c4ccc(CN5CCC(CCN6CCCCC6)CC5)cc4)c3)nc2c1 here?
A: 4.58%

Q: Which inhibition does the source give for CN1CCC(C(=O)Nc2cccc(-c3ccc(-c4nc5cc(F)ccc5[nH]4)cc3)c2)CC1 here?
A: 10.3%

Q: CCN(CC)c1ccc(C=CC(=O)NCCN2CCC(N(C)C3CCCCC3C)CC2)cc1 (centres undefined) was tested. Which inhibition did it give?
A: -0.93%

Q: COCCN1CCC(N(Cc2ccc(-c3ccc(C(F)(F)F)cc3)cc2)C(=O)Cn2c(CCc3cccc(F)c3F)cc(=O)c3c2CCC3)CC1 was tested. Which inhibition did it give?
A: -0.63%

Q: O=C(Nc1ccc(Br)cc1)N1CCC(n2c(-c3ccccc3)nc3cccnc32)CC1 was tested. Which inhibition did it give?
A: 1.56%

Q: C(=N\Nc1nccc2sc(-c3cccnc3)cc12)/c1cccnc1 was tested. Which inhibition did it give?
A: 1.38%

Q: How did the inhibition turn out when CC(C)Oc1cc(-c2ccc(S(C)(=O)=O)cc2)nc(N(Cc2cccc(F)c2F)Cc2cccc(F)c2F)n1 was run?
A: 0.65%

Q: Which inhibition does the source give for COc1cc(C=CC(=O)N2CCC3(CC2)CC(=O)c2ccccc2O3)cc(OC)c1OC here?
A: 2.09%

Q: Which inhibition does the source give for CN(C)c1ccc(CN2CCCC(CNC(=O)c3ccc(-c4cccc(C(F)(F)F)c4)s3)C2)cc1 (centres undefined) here?
A: 1.64%

Q: How did the inhibition turn out when O=C(/C=C/c1ccc(Cl)cc1)NCCCCCN1CCCC(C(=O)Nc2ccc(Cl)cc2)C1 (centres undefined) was run?
A: 5.61%
